# PubChem BioAssay (EPA / NIEHS)
# Records with an inconclusive call do not appear. Activity calls are given as the source filed them. How the source made its calls, unless noted: active means hit-call score of the fitted dose curve at least 0.9, where 1 is the maximum; inactive means score below 0.9. Starred links: 1 amine or outer side, 2 acyl side, 3 side chain; linkers in the order of their positions; H or OH if unused. Positions of bridges follow the written chain, without caps; N, C: chain ends. Non-standard residues stand in square brackets, D forms with d. Residues, ends and D or L forms follow the SMILES beside them. Adda = CO[C@@H](Cc1ccccc1)[C@@H](C)/C=C(C)/C=C/[C@H](N[*:1])[C@H](C)C(=O)[*:2]; dAsp(3S-Me) = C[C@H](C(=O)[*:3])[C@@H](N[*:1])C(=O)[*:2]; d(γGlu) = O=C(O)[C@@H](CCC(=O)[*:2])N[*:1]; NMeDha = C=C(NC)C(=O)O
# Legend:
# [1] = CCTE_Harrill_HTTr_Viability_MCF7: CCTE's 6-hour Cell Viability Assessment for the High-Throughput Transcriptomics (HTTr) Platform, in MCF-7 cells cultured in DMEM + 10% fetal bovine serum, Harrill Lab (AID 2284010)
# Summary of the method: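 Membrane integrity was scored by high-content imaging of propidium iodide dye exclusion after a 6 h exposure across an eight-point dilution series. Data were fitted bidirectionally relative to DMSO as negative control and baseline.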
# [2] = CCTE_Harrill_HTTr_CellCount_MCF7: CCTE's Cell Proliferation Assessment for the High-Throughput Transcriptomics (HTTr) Platform, Harrill Lab (AID 2284012; active means hit-call score of the fitted dose curve at least 0.9, where 1 is the maximum;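 further: cells exposed to compound for six hours; intended direction is loss of nuclei count meaning fewer cells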)
# Summary of the method: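 MCF-7 cells were exposed for 6 h to an eight-point dilution series; Hoechst-labeled nuclei were counted by high content imaging. Curves were fitted bidirectionally against DMSO as negative control and baseline, with signal loss indicating reduced cell count.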
# [3] = UKN5_HCS_SBAD2_neurite_outgrowth: University of Konstanz (UKN) Leist Lab Neurite Outgrowth Assay in human iPSC-derived immature Dorsal Root Ganglia Neurons (UKN5) (AID 2284070); settings: actives raise or lower the signal
# Summary of the method: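 Human iPSC-derived immature DRG neurons (SBAD2) on Matrigel with CHIR99021 (1.5 uM), SU5402 (5 uM), DAPT (5 uM); compounds added 1 h post-seeding for 24 h. Calcein-AM neurite area imaged; bidirectional fit vs DMSO.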
# [4] = UKN4_HCS_LUHMES_neurite_outgrowth: University of Konstanz (UKN) Leist Lab Neurite Outgrowth Assay in human LUHMES cells (UKN4) (AID 2284206); settings: actives raise or lower the signal
# Summary of the method: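 LUHMES neuronal precursors differentiated 2 days, replated without cAMP/GDNF, then exposed to chemicals for 24 h. Neurite area imaged by high-content microscopy after calcein-AM staining; Hoechst H-33342 marks viability. Bidirectional fit versus DMSO.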
# [5] = UKN4_HCS_LUHMES_cell_viability: Viability Assessment in the University of Konstanz (UKN) Leist Lab Neurite Outgrowth Assay in human LUHMES cells (UKN4) (AID 2284232)
# Summary of the method: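 LUHMES cells differentiated 2 days, replated without cAMP/GDNF, then exposed to compounds for 24 h from attachment. Viability read by high-content fluorescence imaging after 30 min live-staining with H-33342 and calcein-AM; bidirectional fit relative to DMSO baseline.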
# [6] = IUF_NPC4_neurite_area_120hr: Leibniz Research Institute for Environmental Medicine (IUF) 120-hour Neuronal Morphology Assay for Neurite Area (NPC4) (AID 2284305; active means hit-call score of the fitted dose curve at least 0.9, where 1 is the maximum)
# Summary of the method: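 Neurite area is read out as the mean pixel area, excluding nuclei, of skeletonized TUBB3-positive neurons imaged after 120 h. Primary human neural progenitor spheres differentiated on poly-D-lysine/laminin with compound present from day 0. Activity was referenced to DMSO controls.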
# [7] = IUF_NPC1_cytotoxicity_72hr: Cytotoxicity Assessment at 72 hours in the Leibniz Research Institute for Environmental Medicine (IUF) Neural Progenitor Cell Proliferation Assay (NPC1) (AID 2284332; active means hit-call score of the fitted dose curve at least 0.9, where 1 is the maximum;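 further: rising LDH signal means more cytotoxicity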)
# Summary of the method: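 Single human fetal cortex neural progenitor spheres (GW 16-19, 0.25-0.35 mm) in EGF/FGF proliferation medium were exposed to compound for 72 h at 37C without renewal. Medium LDH release was read as resorufin fluorescence and fitted as gain-of-signal.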
# [8] = CCTE_Harrill_HTTr_Apoptosis_MCF7: CCTE's 6-hour Apoptosis Assessment for the High-Throughput Transcriptomics (HTTr) Platform, in MCF-7 cells cultured in DMEM + 10% fetal bovine serum, Harrill Lab (AID 2284011)
# Summary of the method: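 MCF-7 cells in DMEM + 10% FBS exposed 6 h to chemicals over an eight-point dilution series. Caspase-3/7 activation imaged by high-content CellEvent Green staining; fitted bidirectionally versus DMSO.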
# [9] = CCTE_Mundy_HCI_hNP1_Pro_ResponderAvgInten: CCTE's Proliferation Assay in human neuroprogenitor cells, Mundy Lab (AID 2284224; active means hit-call score of the fitted dose curve at least 0.9, where 1 is the maximum)
# Summary of the method: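 Proliferation was scored as BrdU labelling intensity in human neural progenitors derived from WA09 embryonic cells, measured 26.25 hours after chemical dosing. Activity was fitted relative to DMSO.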
# [10] = CCTE_Mundy_HCI_Cortical_NOG_NeuronCount: CCTE's Neurite Outgrowth Assay in rat cortical cells for Neuron Count, Mundy Lab (AID 2284236; active means hit-call score of the fitted dose curve at least 0.9, where 1 is the maximum;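 further: neurons counted by imaging betaIII-tubulin and Hoechst stained cortical cells; cells exposed to compound for about 48 hours before fixation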)
# Summary of the method: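 Read-out: neuron number by high-content imaging of betaIII-tubulin (Alexa Fluor-488) and Hoechst-labelled rat primary cortical cells.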
# [11] = CCTE_Mundy_HCI_hNP1_Casp3_7: CCTE's Caspase-Glo 3/7 Assay in human neuroprogenitor cells for Apoptosis, Mundy Lab (AID 2284240)
# Summary of the method: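 Apoptosis is scored by activated caspase-3/7 luminescence in WA09-derived neural progenitor cells, measured 26.5 h after chemical dosing. Values represent gain of signal relative to DMSO vehicle.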
# [12] = CCTE_Mundy_HCI_Cortical_Synap_Neur_Matur_BPCount: CCTE's Synaptogenesis and Neurite Maturation Assay in rat cortical cells for Branch Point Count, Mundy Lab (AID 2284211)
# Summary of the method: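 Branch point number is quantified by automated imaging of fluorescently labelled neurites and synapses in rat primary cortical neurons exposed from DIV 7 to DIV 12. Activity is analysed relative to DMSO negative control.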
# [13] = CCTE_Mundy_HCI_Cortical_NOG_NeuriteCount: CCTE's Neurite Outgrowth Assay in rat cortical cells for Neurite Count, Mundy Lab (AID 2284212);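 further: cells fixed about two days after chemical exposure began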
# Summary of the method: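 Neurite number per cell from high-content imaging of betaIII-tubulin immunostaining, with Hoechst nuclear counterstain.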
# [14] = CCTE_Mundy_HCI_Cortical_Synap_Neur_Matur_NeuriteCount: CCTE's Synaptogenesis and Neurite Maturation Assay in rat cortical cells for Neurite Count, Mundy Lab (AID 2284222);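 on outcome: exposure from day 7 to day 12 in vitro with readout at day 12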
# Summary of the method: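 Rat cortical neurons, 96-well; AraC DIV 5; chemical + media change DIV 7; end DIV 12. Fix PFA/Hoechst, anti-MAP2 + anti-synaptophysin IF. HCI neurite count vs DMSO baseline.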
# [15] = CCTE_Mundy_HCI_Cortical_NOG_BPCount: CCTE's Neurite Outgrowth Assay in rat cortical cells for Branch Point Count, Mundy Lab (AID 2284237);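 further: branch points counted about two days after chemical exposure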
# Summary of the method: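 Measured 50.33 h after dosing, this morphology endpoint uses rat primary cortical cultures labelled for betaIII-tubulin. Branch points are quantified by high-content imaging, with DMSO as negative control and baseline.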
# [16] = IUF_NPC5_oligodendrocyte_differentiation_120hr: Leibniz Research Institute for Environmental Medicine (IUF) 120-hour Oligodendrocyte Differentiation Assay (NPC5) (AID 2284304; active means hit-call score of the fitted dose curve at least 0.9, where 1 is the maximum;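 further: primary human fetal neural progenitor spheres plated to migrate and differentiate; share of O4-positive cells among Hoechst nuclei found by CNN image analysis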)
# Summary of the method: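 Human fetal neural progenitor spheres (0.3 mm) plated on poly-D-lysine/laminin in N2 differentiation medium and exposed for 120 h at 7 concentrations, with half-medium renewal at day 3. O4-positive cells identified by CNN, expressed as percent of Hoechst nuclei.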
# [17] = CCTE_Mundy_HCI_iCellGluta_NOG_NeuriteLength: CCTE's Neurite Outgrowth Assay in iCellGluta cells for Neurite Length, Mundy Lab (AID 2284318; active means hit-call score of the fitted dose curve at least 0.9, where 1 is the maximum)
# Summary of the method: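 Automated high-content imaging of betaIII-tubulin (Alexa Fluor-488) and Hoechst-stained cells gave neurite length, normalized to the DMSO baseline.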
# [18] = CCTE_Mundy_HCI_iCellGluta_NOG_NeuriteCount: CCTE's Neurite Outgrowth Assay in iCellGluta cells for Neurite Count, Mundy Lab (AID 2284342; active means hit-call score of the fitted dose curve at least 0.9, where 1 is the maximum;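 further: chemical exposure about 48 hours starting 2 hours after plating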)
# [19] = CCTE_Mundy_HCI_hNP1_CellTiter: CCTE's Cell Titer-Glo 2 Assay in human neuroprogenitor cells for Viability, Mundy Lab (AID 2284241; active means hit-call score of the fitted dose curve at least 0.9, where 1 is the maximum)
# Summary of the method: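 Human neural progenitor cells (hNP1, WA09-derived) were plated on poly-L-ornithine/laminin and grown 40 to 44 hours at 37 °C, 5% CO2 before chemical addition. Twenty-four hours later, ATP was measured by CellTiter-Glo luminescence; loss of signal versus DMSO indicates reduced viability.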
smiles,measurement,setting,value
COc1ccc2c3c1O[C@H]1[C@@H](O)C=C[C@H]4[C@@H](C2)N(C)CC[C@@]341,outcome,[1],inactive
same,outcome,[2],inactive
Cc1ccc2cc3c(ccc4ccccc43)c3c2c1CC3,outcome,[1],inactive
CP(=O)(O)CCC(N)C(=O)O (configuration not stated),outcome,[3],inactive
same,outcome,[4],inactive
same,outcome,[5],inactive
same,outcome,[6],inactive
same,outcome,[7],inactive
CC(C)(C)OOC(C)(C)C#CC(C)(C)OOC(C)(C)C,outcome,[2],inactive
COCCOC(C)=O,outcome,[1],inactive
same,outcome,[2],inactive
O=c1[nH]c2c(c(=O)n1C1CCCCC1)CCC2,outcome,[1],inactive
same,outcome,[8],inactive
same,outcome,[2],inactive
O=C1CCO1,outcome,[1],inactive
same,outcome,[8],inactive
same,outcome,[2],inactive
C=C1C(=O)N[C@H](C)C(=O)N[C@H](CC(C)C)C(=O)N[C@@H](C(=O)O)[C@H](C)C(=O)N[C@@H](CCCN=C(N)N)C(=O)N[C@@H](/C=C/C(C)=C/[C@H](C)[C@H](Cc2ccccc2)OC)[C@H](C)C(=O)N[C@@H](C(=O)O)CCC(=O)N1C (R[Adda][d(γGlu)][NMeDha][dA][dL][dAsp(3S-Me)]-OH; lactam N-7),outcome,[8],inactive
same,outcome,[2],inactive
O=C(O)CNCP(=O)(O)O,outcome,[9],inactive
same,outcome,[10],inactive
same,outcome,[11],inactive
CCOP(=O)(OCC)SCSCC,outcome,[12],inactive
same,AC50,[13],78.6 µM (active)
same,outcome,[14],inactive
same,outcome,[9],inactive
same,AC50,[10],89 µM (active)
same,AC50,[15],84.1 µM (active)
same,outcome,[11],inactive
same,outcome,[16],inactive
same,outcome,[6],inactive
same,AC50,[17],49.8 µM (active)
same,outcome,[7],inactive
same,AC50,[18],49.8 µM (active)
FC(F)(F)c1ccc(OCCCOc2c(Cl)cc(OCC=C(Cl)Cl)cc2Cl)nc1,outcome,[1],inactive
same,outcome,[8],inactive
same,outcome,[2],inactive
CCCCC(CC)COC(=O)c1cc(Br)c(Br)c(Br)c1Br (configuration not stated),outcome,[8],inactive
same,outcome,[2],inactive
Clc1c(Cl)c(Cl)c2c(c1Cl)Oc1c(Cl)c(Cl)c(Cl)c(Cl)c1O2,outcome,[1],inactive
same,outcome,[2],inactive
CCCCOC(=O)N(C)SN(C)C(=O)Oc1cccc2c1OC(C)(C)C2,outcome,[1],inactive
same,outcome,[8],inactive
same,outcome,[2],inactive
CCOP(=O)(O)OCC,outcome,[1],inactive
same,outcome,[8],inactive
C/C(=C/C=C/[C@@H](C)C(=O)O)[C@H]1CN[C@H](C(=O)O)[C@H]1CC(=O)O,outcome,[3],inactive
same,outcome,[4],inactive
same,outcome,[5],inactive
same,outcome,[7],inactive
CC(=O)[O-].CC(=O)[O-].O.O.O.[Pb+2],outcome,[3],inactive
same,outcome,[4],inactive
same,outcome,[5],inactive
same,outcome,[10],inactive
same,outcome,[11],inactive
CNC(=O)Oc1cccc(C(C)C)c1,outcome,[1],inactive
same,outcome,[8],inactive
same,outcome,[2],inactive
[Cl-].[Cl-].[Cl-].[Gd+3],outcome,[1],inactive
Cc1cc(N)ccc1N,outcome,[1],inactive
same,outcome,[2],inactive
C[n+]1ccc(-c2cc[n+](C)cc2)cc1,AC50,[3],202 µM (active)
same,AC50,[4],189 µM (active)
same,AC50,[12],0.947 µM (active)
same,AC50,[13],29.6 µM (active)
same,AC50,[14],1.21 µM (active)
same,AC50,[9],85.1 µM (active)
same,outcome,[5],inactive
same,AC50,[15],50 µM (active)
same,outcome,[11],inactive
same,outcome,[19],inactive
same,outcome,[6],inactive
